The supplement of paper PMC10127200
Structures can show the parent of a compound that is named as a salt.

Experiments:
Test in all cases: Euclidean distance of Cell Painting phenotypic profile (signed KS, 77 features) to DMSO centroid (dimensionless distance); 5 or 10 uM (library dependent); higher = stronger phenotypic change vs DMSO (phenoactivity)
Conditions in all cases: 48 h
[1] = test system: 786-O
Summary of the method: (§1)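 Five cancer lines and a healthy fibroblast line received library compounds at 10 or 5 uM (library-dependent, 0.1% DMSO final) for 48 h. Stained cells were imaged confocally at 20X (9 fields/well). Harmony extracted 77 features, each scored as a signed Kolmogorov-Smirnov statistic against same-plate vehicle wells. Profiles were plate-position corrected, correlation-weighted and replicate-averaged at the top dose. Phenoactivity is the Euclidean distance from each profile to the median vehicle profile.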

[2] = test system: A549
Summary of the method: as §1

[3] = test system: DU145
Summary of the method: as §1

[4] = test system: FB
Summary of the method: as §1

[5] = test system: HEPG2
Summary of the method: as §1

[6] = test system: OVCAR4
Summary of the method: as §1

In the case of O=C(NCc1ccncc1)C12CC3CC(C1)CC(c1ccc(Cl)cc1)(C3)C2, the Euclidean distance [1] is reported as 1.47, the Euclidean distance [2] is reported as 1.24 and the Euclidean distance [3] is reported as 1.1. The Euclidean distance [4] was 0.743, the Euclidean distance [5] was 0.955 and the Euclidean distance [6] was 0.981.

Molecule CCCC(=O)Nc1ncnc2c1ncn2[C@@H]1O[C@@H]2COP(=O)(O)O[C@H]2[C@H]1OC(=O)CCC [Dibutyryl-cAMP (Bucladesine)] has an Euclidean distance [1] of 1.05, an Euclidean distance [2] of 0.792 and an Euclidean distance [3] of 0.663. It also gave an Euclidean distance [4] of 0.745, an Euclidean distance [5] of 0.883 and an Euclidean distance [6] of 1.53.

N[C@@H](CCC(=O)N[C@@H](CS)C(=O)NCC(=O)O)C(=O)O [Glutathione] gave an Euclidean distance [1] of 1.52, an Euclidean distance [2] of 1.12 and an Euclidean distance [3] of 1.48. For the same molecule, the Euclidean distance [4] was 1.03, the Euclidean distance [5] was 0.978 and the Euclidean distance [6] was 1.55.

Work on c1ccc(NCc2ccc(CNc3ccccn3)cc2)nc1 yielded an Euclidean distance [1] of 0.787, an Euclidean distance [2] of 1.08 and an Euclidean distance [3] of 0.956. It also gave an Euclidean distance [4] of 1.09, an Euclidean distance [5] of 0.936 and an Euclidean distance [6] of 1.15.

In the case of CCOC(=O)C1=C(C)NC(C)=C(C(=O)OCC)C1c1ccccc1/C=C/C(=O)OC(C)(C)C [Lacidipine], the Euclidean distance [1] is reported as 0.955, the Euclidean distance [2] is reported as 0.916 and the Euclidean distance [3] is reported as 1.62. It also gave an Euclidean distance [4] of 1.14, an Euclidean distance [5] of 0.707 and an Euclidean distance [6] of 1.15.

CC[C@H](C)C(=O)O[C@H]1C[C@@H](C)C=C2C=C[C@H](C)[C@H](CC[C@@H]3C[C@@H](O)CC(=O)O3)[C@H]21 [Lovastatin] gave an Euclidean distance [1] of 1.17, an Euclidean distance [2] of 1.61 and an Euclidean distance [3] of 0.903. For the same molecule, the Euclidean distance [4] was 2, the Euclidean distance [5] was 2.11 and the Euclidean distance [6] was 0.909.

In the case of CC(=O)OCC(=O)[C@@]1(O)[C@H](C)C[C@H]2[C@@H]3CCC4=CC(=O)C=C[C@]4(C)[C@@]3(F)[C@@H](O)C[C@@]21C [Dexamethasone Acetate], the Euclidean distance [1] is reported as 1.08, the Euclidean distance [2] is reported as 2.1 and the Euclidean distance [3] is reported as 2.41. For the same molecule, the Euclidean distance [4] was 1.85, the Euclidean distance [5] was 0.691 and the Euclidean distance [6] was 1.67.

With NC(=O)[C@@H](CCC(F)(F)F)N(Cc1ccc(-c2ncon2)cc1F)S(=O)(=O)c1ccc(Cl)cc1 the Euclidean distance [1] was 2.13, the Euclidean distance [2] was 1.14 and the Euclidean distance [3] was 1.04. It also gave an Euclidean distance [4] of 2.28, an Euclidean distance [5] of 1.48 and an Euclidean distance [6] of 0.855.

Work on COc1ccc(CCc2nc3cc(-c4c(C)noc4C)ccc3n2C[C@H](C)N2CCOCC2)cc1Cl yielded an Euclidean distance [1] of 2.58, an Euclidean distance [2] of 1.55 and an Euclidean distance [3] of 0.967. The Euclidean distance [4] was 1.73, the Euclidean distance [5] was 1.67 and the Euclidean distance [6] was 1.78.

For FC(F)c1nc2ccccc2n1-c1nc(N2CCOCC2)nc(N2CCOCC2)n1, the Euclidean distance [1] was 2.56, the Euclidean distance [2] was 3.64 and the Euclidean distance [3] was 3.69. For the same molecule, the Euclidean distance [4] was 2.87, the Euclidean distance [5] was 2.24 and the Euclidean distance [6] was 3.13.

Work on C[C@H](O)[C@H](O)[C@H]1CNc2[nH]c(N)nc(=O)c2N1 [Sapropterin Dihydrochloride] yielded an Euclidean distance [1] of 0.821, an Euclidean distance [2] of 0.501 and an Euclidean distance [3] of 0.871. For the same molecule, the Euclidean distance [4] was 0.819, the Euclidean distance [5] was 0.542 and the Euclidean distance [6] was 0.643.

With COCCCOc1ccnc(C[S+]([O-])c2nc3ccccc3[nH]2)c1C (stereo not drawn) [Rebeprazole sodium] the Euclidean distance [1] was 0.719, the Euclidean distance [2] was 0.641 and the Euclidean distance [3] was 0.763. It also gave an Euclidean distance [4] of 1.22, an Euclidean distance [5] of 1.54 and an Euclidean distance [6] of 0.777.

O=C(O)CC1CC(c2ccccc2)=NO1 (stereo not drawn) showed an Euclidean distance [1] of 0.76, an Euclidean distance [2] of 1.81 and an Euclidean distance [3] of 1.27. The Euclidean distance [4] was 1.31, the Euclidean distance [5] was 0.596 and the Euclidean distance [6] was 0.844.

O=C(Nc1cccc(Cl)c1)Nc1ncc(CCNc2ncnc3ccsc23)s1 [SNS-314 Mesylate] was tested, and the Euclidean distance [1] was 1.07, the Euclidean distance [2] was 1.84 and the Euclidean distance [3] was 0.974. The Euclidean distance [4] was 1.73, the Euclidean distance [5] was 0.589 and the Euclidean distance [6] was 1.

O=c1oc2ccccc2c(O)c1Cc1c(O)c2ccccc2oc1=O [Dicoumarol] gave an Euclidean distance [1] of 0.633, an Euclidean distance [2] of 0.618 and an Euclidean distance [3] of 0.712. It also gave an Euclidean distance [4] of 0.872, an Euclidean distance [5] of 0.701 and an Euclidean distance [6] of 0.783.

Molecule Nc1ccn([C@@H]2O[C@H](CO)[C@@H](O)[C@@H]2O)c(=O)n1 [Cytarabine] has an Euclidean distance [1] of 3.08, an Euclidean distance [2] of 2.79 and an Euclidean distance [3] of 2.54. It also gave an Euclidean distance [4] of 3.39, an Euclidean distance [5] of 2.79 and an Euclidean distance [6] of 3.15.

CCCN1CCCC[C@H]1C(=O)Nc1c(C)cccc1C [Ropivacaine Mesilate] was tested, and the Euclidean distance [1] was 0.655, the Euclidean distance [2] was 0.72 and the Euclidean distance [3] was 1.14. It also gave an Euclidean distance [4] of 0.717, an Euclidean distance [5] of 0.914 and an Euclidean distance [6] of 0.946.

Work on COCCc1ccc(OCC(O)CNC(C)C)cc1 (stereo not drawn) [Metroprolol succinate] yielded an Euclidean distance [1] of 0.936, an Euclidean distance [2] of 0.527 and an Euclidean distance [3] of 0.62. It also gave an Euclidean distance [4] of 1.14, an Euclidean distance [5] of 0.935 and an Euclidean distance [6] of 1.9.

OC1CN(CCCOCCc2ccc3sccc3c2)C1 [Edonerpic maleate] gave an Euclidean distance [1] of 0.947, an Euclidean distance [2] of 0.582 and an Euclidean distance [3] of 0.87. It also gave an Euclidean distance [4] of 1.18, an Euclidean distance [5] of 0.525 and an Euclidean distance [6] of 0.97.

For COc1ccc2[nH]c([S+]([O-])Cc3ncc(C)c(OC)c3C)nc2c1 (stereo not drawn) [Omeprazole Sodium], the Euclidean distance [1] was 1.03, the Euclidean distance [2] was 1.11 and the Euclidean distance [3] was 2.39. The Euclidean distance [4] was 0.71, the Euclidean distance [5] was 0.957 and the Euclidean distance [6] was 1.07.

CC1(C)S[C@@H]2[C@H](NC(=O)[C@H](N)c3ccccc3)C(=O)N2[C@H]1C(=O)OCOC(=O)[C@@H]1N2C(=O)C[C@H]2S(=O)(=O)C1(C)C [Sultamicillin] showed an Euclidean distance [1] of 1.46, an Euclidean distance [2] of 0.999 and an Euclidean distance [3] of 0.805. The Euclidean distance [4] was 1.26, the Euclidean distance [5] was 0.611 and the Euclidean distance [6] was 1.28.

With O=C(OC[C@H]1O[C@@H](OC(=O)c2cc(O)c(O)c(OC(=O)c3cc(O)c(O)c(O)c3)c2)[C@H](OC(=O)c2cc(O)c(O)c(OC(=O)c3cc(O)c(O)c(O)c3)c2)[C@@H](OC(=O)c2cc(O)c(O)c(OC(=O)c3cc(O)c(O)c(O)c3)c2)[C@@H]1OC(=O)c1cc(O)c(O)c(OC(=O)c2cc(O)c(O)c(O)c2)c1)c1cc(O)c(O)c(OC(=O)c2cc(O)c(O)c(O)c2)c1 [Tannic acid] the Euclidean distance [1] was 0.956, the Euclidean distance [2] was 1.44 and the Euclidean distance [3] was 1.47. It also gave an Euclidean distance [4] of 1.45, an Euclidean distance [5] of 1.43 and an Euclidean distance [6] of 1.05.

Work on CN(C)c1cccc(-c2c3c(=O)n(-c4ccccc4Cl)[nH]c3cc(=O)n2C)c1 yielded an Euclidean distance [1] of 1.01, an Euclidean distance [2] of 1.99 and an Euclidean distance [3] of 1.08. The Euclidean distance [4] was 0.844, the Euclidean distance [5] was 0.852 and the Euclidean distance [6] was 1.39.
